# Results published in ChEMBL document CHEMBL3988442, “University of Dundee, Small-Polar-MMV Screening Library” (2021).
# For part of these data: Entries with a potency or affinity are not part of this list.
# Assays:
# Design in all cases: scale not given: direction of the effect not stated beside the values
# [1] = biological target: Protein translocase subunit SecA (Escherichia coli (strain K12)) (UniProt P10408); assay: Assay to Identify E. coli SecA ATPase Inhibitors; type: functional; conditions: 30 µM
# Sequence of Protein translocase subunit SecA (Escherichia coli (strain K12)) (P10408 whole entry): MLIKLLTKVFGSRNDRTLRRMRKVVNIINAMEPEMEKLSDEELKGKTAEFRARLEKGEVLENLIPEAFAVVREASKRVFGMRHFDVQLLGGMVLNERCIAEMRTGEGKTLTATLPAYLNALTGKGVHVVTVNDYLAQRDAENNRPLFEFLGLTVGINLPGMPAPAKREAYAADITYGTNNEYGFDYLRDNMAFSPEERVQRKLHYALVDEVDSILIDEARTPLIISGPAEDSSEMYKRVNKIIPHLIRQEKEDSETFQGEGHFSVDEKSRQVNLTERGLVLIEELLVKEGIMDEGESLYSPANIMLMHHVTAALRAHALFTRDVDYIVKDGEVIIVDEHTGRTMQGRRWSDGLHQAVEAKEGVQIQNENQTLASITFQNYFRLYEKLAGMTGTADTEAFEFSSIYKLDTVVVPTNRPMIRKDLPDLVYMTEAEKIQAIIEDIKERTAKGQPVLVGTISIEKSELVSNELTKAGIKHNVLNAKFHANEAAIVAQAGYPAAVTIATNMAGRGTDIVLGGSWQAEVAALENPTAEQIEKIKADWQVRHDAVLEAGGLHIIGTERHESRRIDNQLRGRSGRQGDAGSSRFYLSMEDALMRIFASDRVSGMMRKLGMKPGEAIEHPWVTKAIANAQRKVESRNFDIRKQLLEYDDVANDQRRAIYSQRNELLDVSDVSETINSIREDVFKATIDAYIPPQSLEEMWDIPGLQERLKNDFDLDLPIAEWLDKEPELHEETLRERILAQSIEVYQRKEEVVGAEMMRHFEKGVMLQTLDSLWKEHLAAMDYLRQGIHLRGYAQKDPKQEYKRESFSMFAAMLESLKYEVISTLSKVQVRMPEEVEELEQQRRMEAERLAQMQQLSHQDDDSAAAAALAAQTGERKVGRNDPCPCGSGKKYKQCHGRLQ
# [2] = biological target: T1, Ubiquitin-activating enzyme e1, putative (Leishmania donovani (strain BPK282A1)) (UniProt E9BSI1); assay: Leishmania donovani Ubiquitin Activating Enzyme (LdE1); type: functional; conditions: 30 µM
# T1 sequence (whole entry): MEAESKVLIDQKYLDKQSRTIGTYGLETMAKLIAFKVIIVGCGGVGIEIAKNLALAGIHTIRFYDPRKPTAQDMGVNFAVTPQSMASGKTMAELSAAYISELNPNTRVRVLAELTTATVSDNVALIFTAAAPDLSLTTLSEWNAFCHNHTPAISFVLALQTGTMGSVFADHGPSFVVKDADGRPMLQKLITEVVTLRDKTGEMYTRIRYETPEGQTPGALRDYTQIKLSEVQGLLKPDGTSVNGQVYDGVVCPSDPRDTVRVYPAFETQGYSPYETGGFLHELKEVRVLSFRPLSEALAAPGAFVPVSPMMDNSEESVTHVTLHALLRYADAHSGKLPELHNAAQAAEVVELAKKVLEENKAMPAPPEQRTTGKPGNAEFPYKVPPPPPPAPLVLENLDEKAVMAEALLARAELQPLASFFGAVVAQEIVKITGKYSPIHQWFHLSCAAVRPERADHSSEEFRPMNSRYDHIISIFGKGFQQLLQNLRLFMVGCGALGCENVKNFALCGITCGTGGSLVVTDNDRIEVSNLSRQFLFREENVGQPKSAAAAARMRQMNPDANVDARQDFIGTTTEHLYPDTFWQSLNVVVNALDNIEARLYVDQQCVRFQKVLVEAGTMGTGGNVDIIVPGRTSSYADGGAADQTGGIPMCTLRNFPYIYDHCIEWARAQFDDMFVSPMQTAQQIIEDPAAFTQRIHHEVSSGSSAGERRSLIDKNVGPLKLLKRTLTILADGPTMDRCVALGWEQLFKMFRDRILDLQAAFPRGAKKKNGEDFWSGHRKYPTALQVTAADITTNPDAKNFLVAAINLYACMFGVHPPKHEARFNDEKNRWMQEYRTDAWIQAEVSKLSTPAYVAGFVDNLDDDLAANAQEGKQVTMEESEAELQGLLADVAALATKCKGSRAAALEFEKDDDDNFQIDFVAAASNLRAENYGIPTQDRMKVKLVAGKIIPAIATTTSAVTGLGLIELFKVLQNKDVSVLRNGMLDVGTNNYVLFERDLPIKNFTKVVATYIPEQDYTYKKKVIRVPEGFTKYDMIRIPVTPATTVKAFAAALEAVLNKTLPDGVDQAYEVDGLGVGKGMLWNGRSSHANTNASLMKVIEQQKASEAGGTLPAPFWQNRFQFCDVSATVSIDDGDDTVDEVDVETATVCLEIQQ
# [3] = biological target: Sialic acid-binding Ig-like lectin 9 (Homo sapiens) (UniProt Q9Y336); assay: Hs-Siglec9 ALPHAscreen SOP 20170721; conditions: 10 µM
# Sequence of Sialic acid-binding Ig-like lectin 9 (Homo sapiens) (Q9Y336 whole entry): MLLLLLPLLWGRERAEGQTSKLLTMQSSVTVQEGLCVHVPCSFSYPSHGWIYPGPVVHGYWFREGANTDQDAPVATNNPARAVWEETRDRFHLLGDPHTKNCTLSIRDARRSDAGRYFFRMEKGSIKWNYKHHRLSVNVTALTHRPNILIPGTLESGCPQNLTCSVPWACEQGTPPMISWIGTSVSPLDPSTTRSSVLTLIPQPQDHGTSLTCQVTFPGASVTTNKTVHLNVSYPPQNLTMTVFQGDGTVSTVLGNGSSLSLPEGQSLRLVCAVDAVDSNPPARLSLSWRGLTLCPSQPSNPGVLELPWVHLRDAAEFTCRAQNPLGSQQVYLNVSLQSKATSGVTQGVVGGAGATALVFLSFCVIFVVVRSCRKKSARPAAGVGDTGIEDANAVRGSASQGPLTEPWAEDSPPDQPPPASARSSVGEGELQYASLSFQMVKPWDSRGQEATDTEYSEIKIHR
# Trypanosoma cruzi = assay: Trypanosoma cruzi phosphomannomutase and mannose-1-phosphate guanylyltransferase assay; type: functional; conditions: 10 µM
# [4] = biological target: T2, Arginase-2, mitochondrial (Homo sapiens) (UniProt P78540); assay: in vitro enzyme assay to detect the production of urea directly proportional to the activity of Arginase II; type: functional; conditions: 33.3 µM; further: in the data most compounds retested in dose-response had high values
# T2 sequence (whole entry): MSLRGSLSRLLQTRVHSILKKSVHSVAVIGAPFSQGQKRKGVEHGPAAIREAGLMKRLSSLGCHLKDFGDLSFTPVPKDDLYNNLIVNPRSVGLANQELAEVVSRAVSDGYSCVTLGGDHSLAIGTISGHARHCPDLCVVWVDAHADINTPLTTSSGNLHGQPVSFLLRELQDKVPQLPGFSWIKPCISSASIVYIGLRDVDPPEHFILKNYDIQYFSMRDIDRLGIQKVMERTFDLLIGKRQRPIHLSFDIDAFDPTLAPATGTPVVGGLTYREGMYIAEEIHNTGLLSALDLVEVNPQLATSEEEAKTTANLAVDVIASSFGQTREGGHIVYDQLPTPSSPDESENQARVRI
# [5] = biological target: T3, Proteasome subunit beta (Trypanosoma cruzi) (UniProt O96673); assay: Trypanosoma cruzi proteasome chymotrypsin-like activity (TcProtChymo) assay.; further: in the data most compounds retested in dose-response had high values; type: functional; conditions: 9.37 µM
# T3 sequence (whole entry): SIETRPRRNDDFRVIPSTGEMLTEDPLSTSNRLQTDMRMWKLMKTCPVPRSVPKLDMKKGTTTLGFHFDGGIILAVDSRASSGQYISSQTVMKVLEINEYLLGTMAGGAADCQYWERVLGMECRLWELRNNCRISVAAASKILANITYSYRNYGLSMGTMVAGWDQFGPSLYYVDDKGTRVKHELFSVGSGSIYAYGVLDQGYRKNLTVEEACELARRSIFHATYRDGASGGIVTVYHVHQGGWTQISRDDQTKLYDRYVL
# Homo sapiens = organism: Homo sapiens; assay: To identify inhibition of the IFN signalling (Jak-Stat) pathway via expression of an eGFP reporter gene under the control of an IFN-stimulated response element (ISRE) containing MxA promoter.; type: functional; conditions: 30 µM
# [6] = biological target: T4, Tyrosyl-tRNA synthetase, putative (Trypanosoma cruzi (strain CL Brener)) (UniProt Q4DSP6); assay: Trypanosoma cruzi tyrosyl tRNA synthetase (TcYRS) _High Tyrosine SOP; type: functional; conditions: 30 µM; further: in the data most compounds retested in dose-response had high values
# T4 sequence (whole entry): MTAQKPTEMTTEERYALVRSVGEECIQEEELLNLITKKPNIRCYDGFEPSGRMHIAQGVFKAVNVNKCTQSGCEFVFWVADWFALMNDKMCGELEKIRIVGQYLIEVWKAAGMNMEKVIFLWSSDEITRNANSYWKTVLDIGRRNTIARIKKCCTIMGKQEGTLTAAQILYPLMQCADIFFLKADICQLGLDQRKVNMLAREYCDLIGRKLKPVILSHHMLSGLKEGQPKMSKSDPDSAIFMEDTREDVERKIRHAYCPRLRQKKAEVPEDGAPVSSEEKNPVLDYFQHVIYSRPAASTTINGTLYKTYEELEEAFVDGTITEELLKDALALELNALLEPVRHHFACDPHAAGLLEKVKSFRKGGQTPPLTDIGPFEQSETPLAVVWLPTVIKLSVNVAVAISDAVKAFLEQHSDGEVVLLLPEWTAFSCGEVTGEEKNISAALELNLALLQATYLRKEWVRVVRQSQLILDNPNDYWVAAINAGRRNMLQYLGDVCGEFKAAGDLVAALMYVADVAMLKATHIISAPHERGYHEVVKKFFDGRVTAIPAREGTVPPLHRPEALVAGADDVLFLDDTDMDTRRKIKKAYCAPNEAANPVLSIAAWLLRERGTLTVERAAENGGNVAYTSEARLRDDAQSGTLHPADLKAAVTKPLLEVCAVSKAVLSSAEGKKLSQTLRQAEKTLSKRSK
# [7] = biological target: T4, Tyrosyl-tRNA synthetase, putative (Trypanosoma cruzi (strain CL Brener)); assay: Trypanosoma cruzi tyrosyl tRNA synthetase (TcYRS) SOP; type: functional; conditions: 30 µM
# [8] = biological target: Chromo domain-containing protein 1 (Saccharomyces cerevisiae (strain ATCC 204508 / S288c) (Baker's yeast)) (UniProt P32657); assay: ScCHD-1 Enzyme Inhibition Assay; type: functional; conditions: 30 µM; further: in the data most compounds retested in dose-response had high values
# Sequence of Chromo domain-containing protein 1 (Saccharomyces cerevisiae (strain ATCC 204508 / S288c) (Baker's yeast)) (P32657 whole entry, the tested form may be a part): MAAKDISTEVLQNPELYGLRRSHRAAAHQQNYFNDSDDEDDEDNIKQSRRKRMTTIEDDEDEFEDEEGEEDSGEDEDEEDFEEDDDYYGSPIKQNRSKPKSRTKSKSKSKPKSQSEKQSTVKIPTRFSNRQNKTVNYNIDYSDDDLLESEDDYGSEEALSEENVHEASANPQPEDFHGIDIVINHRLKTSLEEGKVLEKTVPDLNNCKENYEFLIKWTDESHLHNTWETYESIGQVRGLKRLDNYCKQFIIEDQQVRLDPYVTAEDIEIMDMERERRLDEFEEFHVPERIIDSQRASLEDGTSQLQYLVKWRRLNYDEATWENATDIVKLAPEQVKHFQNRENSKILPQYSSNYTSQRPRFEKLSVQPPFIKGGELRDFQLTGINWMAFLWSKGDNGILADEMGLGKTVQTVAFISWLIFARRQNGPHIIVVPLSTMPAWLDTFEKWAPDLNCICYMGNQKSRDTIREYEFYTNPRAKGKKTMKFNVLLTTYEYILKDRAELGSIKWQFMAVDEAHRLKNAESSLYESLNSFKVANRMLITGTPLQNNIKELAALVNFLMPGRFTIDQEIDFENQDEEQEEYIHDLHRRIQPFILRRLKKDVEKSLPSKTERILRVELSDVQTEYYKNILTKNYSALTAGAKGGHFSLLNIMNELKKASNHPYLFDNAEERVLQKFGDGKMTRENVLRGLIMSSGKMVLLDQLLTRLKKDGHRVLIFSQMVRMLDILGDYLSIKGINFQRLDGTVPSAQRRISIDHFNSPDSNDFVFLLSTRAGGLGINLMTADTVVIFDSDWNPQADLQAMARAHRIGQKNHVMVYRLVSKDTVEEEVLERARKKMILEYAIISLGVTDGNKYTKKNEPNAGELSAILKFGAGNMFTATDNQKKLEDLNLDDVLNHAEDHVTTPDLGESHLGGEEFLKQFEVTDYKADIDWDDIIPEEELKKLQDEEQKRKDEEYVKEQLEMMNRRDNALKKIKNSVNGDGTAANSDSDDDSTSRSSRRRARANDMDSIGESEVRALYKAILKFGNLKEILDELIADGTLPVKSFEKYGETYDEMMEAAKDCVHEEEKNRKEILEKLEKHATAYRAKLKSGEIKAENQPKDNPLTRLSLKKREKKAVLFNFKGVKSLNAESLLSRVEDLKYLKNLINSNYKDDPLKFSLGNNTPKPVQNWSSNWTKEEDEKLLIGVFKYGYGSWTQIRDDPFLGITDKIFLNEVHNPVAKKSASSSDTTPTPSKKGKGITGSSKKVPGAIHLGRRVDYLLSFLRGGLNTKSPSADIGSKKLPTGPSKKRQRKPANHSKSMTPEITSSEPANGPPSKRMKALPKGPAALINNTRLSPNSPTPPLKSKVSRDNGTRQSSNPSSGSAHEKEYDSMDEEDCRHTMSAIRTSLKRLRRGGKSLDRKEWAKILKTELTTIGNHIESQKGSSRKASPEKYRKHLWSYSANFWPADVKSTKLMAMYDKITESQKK
Structure (SMILES),Percent Effect [1],Percent Effect [2],Percent Effect [3],Percent Effect (Trypanosoma cruzi),Percent Effect [4],Percent Effect [5],Percent Effect (Homo sapiens),Percent Effect [6],Percent Effect [7],Percent Effect [8]
Fc1cccc(CN2CCO[C@H]3[C@@H](OCc4ccccn4)CC[C@@H]32)c1,-6.18%,6.49%,-6.92%,7.3%,-3.24%,8.91%,4.17%,2.63%,15.4%,-0.559%
CS(=O)(=O)c1ccccc1C(=O)NCCCN1CCc2ccccc2C1,-5.27%,18.7%,2.07%,7.03%,-0.887%,17.1%,-1.14%,3.68%,15.4%,-11.6%
Cc1cnc(CN(C)C2CCN(Cc3nc4ccccc4n3C)C2)o1 (stereo not given),-2.3%,16%,-6.81%,3.21%,-4.43%,22.6%,-0.979%,14.2%,17.9%,-12.5%
CN(Cc1ccccc1)CC(O)Cn1cnc2ccsc2c1=O (stereo not given),-3.3%,5.13%,-3.73%,8.36%,-0.41%,1.62%,17.5%,0.478%,1.21%,3.76%
CCn1c(CN2CCCC2)nnc1C1CCN(Cc2ccc(C)o2)CC1,-1.86%,0%,4.03%,6.89%,13.6%,13.9%,2.8%,6.92%,19.5%,-6.17%
CN(C)c1ccccc1C(=O)N1C[C@@H](CN2CCOCC2)[C@@H](CO)C1,-7.18%,5.41%,5.57%,6.69%,-0.35%,18.3%,22.3%,7.98%,19.5%,-2.44%
CC(C)CN1C[C@@H]2CN(C(=O)[C@H]3CCCO3)C[C@@H]2C1=O,-2.4%,16.9%,-1.93%,-7.13%,3.65%,5.06%,7.85%,-5.8%,12.5%,-5.7%
Cc1nn2cccnc2c1C(=O)N1CCCC(Nc2ccccc2)C1 (stereo not given),-3.41%,0%,1%,-0.803%,7.54%,-2.46%,-3.46%,5.79%,5.13%,8.56%
O=C(c1ccncc1)N1CCCC2(COCCN(c3ccccc3)C2)C1 (stereo not given),-5.29%,-1.3%,-2.94%,-6.72%,-5.26%,20%,0.424%,6.84%,7.69%,-1.75%
O=C(c1cccs1)N1CC[C@H](O)[C@@H]1Cc1ccccc1,-8.07%,9.09%,8.03%,-0.563%,0.457%,0.601%,23.5%,0.966%,7.5%,-9.97%
CCc1cc(C(=O)N2CCC(Nc3ccc(C)nn3)CC2)sc1C,-4.07%,10.7%,-0.268%,3.61%,-4.88%,2.8%,4.58%,5.79%,7.69%,-9.15%
O=C1CC2(CCCCN2C(=O)c2ccsc2)CN1CC1CC1 (stereo not given),-4.46%,11.7%,1.96%,2.44%,4.57%,0.429%,-8.36%,8.7%,15%,-4.62%
c1cnc(N2CCC3(CCN(CC4CC4)CC3)CC2)nc1,-6.61%,3.9%,-1.99%,-2.82%,-5.67%,6.09%,-6.66%,5.79%,12.8%,-1.89%
Cc1occc1C(=O)N1CCC2(CCC(C(=O)NCC3CC3)O2)CC1 (stereo not given),-0.841%,19.5%,1.13%,-0.75%,1.83%,13%,6.84%,11.6%,20%,-4.43%
Cc1cnn(CCNCc2nnc(C3CC3)o2)c1,2.37%,26%,-7.5%,0.746%,-8.4%,16%,32.1%,6.86%,28.2%,-8.53%
Cc1ncsc1CCC(=O)N1CCCC[C@H](N(C)C)C1,-5.77%,13.5%,14.4%,9.02%,52.8%,13.7%,16.9%,7.98%,21.9%,-3.1%
CN(C)CCN1CCCC12CCN(C(=O)c1cnccn1)CC2,-2.79%,11.7%,2.72%,2.81%,4.57%,3.69%,0.368%,7.73%,15%,-6.82%
CCN1CCN(c2ccc(CNC(=O)c3c(C)noc3C)cn2)CC1,-1.13%,21.3%,-5.5%,3.01%,2.66%,23.8%,1.82%,1.58%,15.4%,-14.6%
Cc1nc(C(=O)N2CCc3c(nc(-c4ccncc4)[nH]c3=O)C2)cs1,-4.53%,0%,1.7%,-2.62%,3.85%,11.6%,5.04%,5.85%,9.76%,-3.73%
CNc1cccc(C2CCCN(C(C)=O)C2)n1 (stereo not given),1.36%,6.67%,-7.25%,-6.71%,3.98%,14.1%,17.4%,1.06%,5%,-14.4%
CCc1nc(CN2CCCN(C(=O)COCC3CC3)CC2)cs1,-1.44%,12.8%,-6.97%,-0.282%,0.82%,9.64%,6.06%,11%,22.9%,-6.08%
